Hits are enriched below; roughly 0.92% of the tested compounds scored in any of these assays.
FEN1 inhibitor – human FEN1 inhibition | P39748 | Recombinant FEN1 flap cleavage, fluorescence, 15 min | Potency, µM (series often up to 114 µM), without a hit: top-dose activity change, negative = inhibition, most hits filed as inhibitors | 390,000 compounds, 0.35% hits; note: nearly all actives have a fitted effect of over 65% in size
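Concentration–response screening of FEN1 (10 nM): 15 min compound preincubation at room temperature, reaction started with 50 nM substrate and read at 0 and 15 min. Corrected, normalized data were fitted by a four-parameter Hill equation.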
APE1 inh-1 – APE1 (human) endonuclease inhibition. 350,000 compounds, 0.35% hits. P27695. Potency, µM (doses to about 65.8 µM), without a hit: at the highest dose activity change, negative = inhibition, actives largely listed as inhibitors. recombinant APE1, TAMRA/BHQ-2 abasic DNA cleavage fluorescence;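 note: plate controls were vehicle for no effect and reference inhibitor for full effect; nearly all actives have a fitted effect of over 55% in size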
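Endonuclease cleavage of a quenched abasic-site DNA duplex (50 nM) by APE1 (0.75 nM) was tracked by TAMRA dequenching. Compounds were preincubated with enzyme 15 min at room temperature; data normalized to buffer-only and DMSO wells plus NSC13755 control.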
RECQ1 inh-1 – inhibitors of human RECQ1 DNA helicase | P46063 | RECQ1 DNA unwinding, red fluorescence kinetic read | Potency, µM (top dose mostly 57.3 µM), for inactives: at the highest dose activity, negative = inhibition, most hits filed as inhibitors | 240,000 compounds, 0.54% hits;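 note: plate controls were vehicle for no effect and no enzyme for full effect; nearly all actives have a fitted effect of over 30% in size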
Target sequence (P46063 whole entry, looked up): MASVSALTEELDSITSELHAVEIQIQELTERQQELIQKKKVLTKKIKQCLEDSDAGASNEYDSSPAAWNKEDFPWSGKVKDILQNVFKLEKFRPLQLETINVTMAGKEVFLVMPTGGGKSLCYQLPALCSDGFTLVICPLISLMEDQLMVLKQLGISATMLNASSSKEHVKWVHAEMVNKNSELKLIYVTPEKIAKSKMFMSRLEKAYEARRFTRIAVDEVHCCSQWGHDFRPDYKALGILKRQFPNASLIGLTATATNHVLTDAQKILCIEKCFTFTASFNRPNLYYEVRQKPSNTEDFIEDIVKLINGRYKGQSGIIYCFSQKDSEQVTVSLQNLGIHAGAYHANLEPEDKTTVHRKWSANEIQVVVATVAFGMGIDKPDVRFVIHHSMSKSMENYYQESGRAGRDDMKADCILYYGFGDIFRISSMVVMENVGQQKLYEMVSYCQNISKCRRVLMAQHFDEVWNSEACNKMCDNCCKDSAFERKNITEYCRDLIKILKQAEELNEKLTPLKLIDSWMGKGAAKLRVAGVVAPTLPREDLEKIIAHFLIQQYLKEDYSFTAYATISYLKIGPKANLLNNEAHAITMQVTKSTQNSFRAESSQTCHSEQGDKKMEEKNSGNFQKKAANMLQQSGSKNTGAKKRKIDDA
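50 nM RECQ1T1 preincubated 15 min with compound in Tris pH 8.0 buffer with MgCl2, DTT, Tween-20 and 2.5 ug/ml poly(dI-dC); started with 200 nM TAMRA/BHQ-2 forked duplex and 2 mM ATP. Unwinding read as fluorescence (525/598 nm), two reads 2 h apart.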
BLM inh-1 – blocks DNA unwinding by human BLM helicase; P54132; recombinant BLM DNA unwinding, fluorescence dequenching; Potency, µM (titrated, usually from 56.1 µM), for inactives: at the top dose activity change, negative = inhibition, hits mostly inhibitors; 350,000 compounds, 0.2% hits;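 note: plate controls were vehicle for no effect and no enzyme for full effect; nearly all actives have a fitted effect of over 35% in size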
TDP1 inh – blocks human tyrosyl-DNA phosphodiesterase 1 | Q9NUW8 | 350,000 compounds, 0.28% hits | recombinant TDP1, AlphaScreen DNA substrate cleavage | Potency, µM (series often up to 130 µM), without a hit: top-dose activity change, negative = inhibition, actives largely listed as inhibitors | AID 485290; note: nearly all actives have a fitted effect of over 40% in size
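Steps: enzyme plus compound, 15 min RT; add biotin/phosphotyrosine-FITC oligonucleotide (15 nM final), react 5 min; add donor/acceptor beads (10 ug/ml final), 10 min; read AlphaScreen. Tdp1 at 1 nM final.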
APE1 dye cs – displaces fluorescent dye from DNA, flagging APE1 artifacts; shares compounds with APE1 inh-1; DNA fluorescent dye displacement counterscreen, fluorescence; Potency, µM (series often up to 28.5 µM), inactives show top-dose activity change, negative = inhibition, actives largely listed as inhibitors; 480 compounds, 7% hits; AID 2564;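 note: loss of thiazole orange fluorescence as the dye is displaced from duplex DNA; 0% = ThO with dsDNA and no compound and -100% = ThO without dsDNA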
Endo IV inh – counter-screen for APE1 inhibitors: inhibitors of E. coli endonuclease IV; shares compounds with APE1 inh-1; E. coli Endo IV, fluorogenic AP-site DNA cleavage; Potency, µM (top dose mostly 27.1 µM), without a hit: at the top dose activity change, negative = inhibition, actives largely listed as inhibitors; 560 compounds, 4% hits; AID 2565;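 note: plate controls were uninhibited enzyme wells for no effect and no enzyme buffer wells for full effect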
APE1 inh-2 – confirmation of inhibitors of human APE1 endonuclease; purified APE1, fluorogenic abasic-site DNA cleavage; 750 compounds, 44% hits; AID 2572; Potency, µM (series often up to 57.1 µM), inactives show at the top dose activity change, negative = inhibition, usual class: inhibitors; shares compounds with APE1 inh-1; note: nearly all actives have a fitted effect of over 30% in size
APE1 FP inh – displaces DNA from human APE1 in FP assay; AID 2573; APE1 binding to TAMRA-labelled double-stranded DNA, fluorescence polarization displacement; 480 compounds, 7% hits; Potency, µM (series often up to 28.5 µM), without a hit: at the highest dose activity, negative = inhibition, hits mostly inhibitors; shares compounds with APE1 inh-1
BLM inh-2 – BLM (human) helicase inhibition, confirmation; shares compounds with BLM inh-1; BLM DNA unwinding, fluorescence quenching, biochemical; Potency, µM, for inactives: max response, negative = inhibition, most hits filed as inhibitors; 220 compounds, 40% hits; AID 2585;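 note: strand separation dequenches TAMRA so unwinding raises red fluorescence; series mostly up to about 69 µM; nearly all actives have a fitted effect of over 45% in size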
RECQ1 conf – confirmation of human RECQ1 helicase inhibitors | shares compounds with RECQ1 inh-1 | RECQ1 helicase DNA unwinding, fluorescence | Potency, µM (series often up to 229 µM), without a hit: at the highest dose activity change, negative = inhibition, hits mostly inhibitors | 610 compounds, 28% hits | AID 2708; note: nearly all actives have a fitted effect of over 45% in size
RECQ1 ADP FP – ADP displacement flagged in RECQ1 inhibitor counter-screen; 530 compounds, 27% hits; AID 2711; ADP fluorescence polarization displacement counterscreen; Potency, µM (doses to about 228 µM), without a hit: top-dose activity change, negative = inhibition, actives largely listed as inhibitors; shares compounds with RECQ1 inh-1; note: nearly all actives have a fitted effect of over 45% in size
RECQ1 inh-2 – confirmation of human RECQ1 helicase inhibitors; AID 504841; shares compounds with RECQ1 inh-1; 1,100 compounds, 15% hits; Potency, µM (series often up to 119 µM), for the others: top-dose activity, negative = inhibition, most hits filed as inhibitors; recombinant RECQ1 DNA unwinding, red fluorescence; note: nearly all actives have a fitted effect of over 50% in size
* = called active by the depositor; [ ] = another dose, or the depositor's remark. Calls come from the whole dose curve; as a rule, active = well fitted curve in the direction sought with a large enough effect; inconclusive = small, poorly fitted or top-dose-only effect, or another doubt; inactive = no such curve, though single readings can be large; an effect the other way counts as inactive or inconclusive. Unless noted, % is set by controls: 0 for no effect and ±100 for the full control effect; potency is the fitted concentration of half-maximal effect.

How did CC1(C)CC(=O)C=C(NCc2ccccc2)C1 do in these assays?
FEN1 inhibitor: 4%; APE1 inh-1: inconclusive; RECQ1 inh-1: inactive; BLM inh-1: 0%; TDP1 inh: -10%; APE1 dye cs: -2%; Endo IV inh: 1%; APE1 inh-2: inconclusive; APE1 FP inh: 13%

How did COc1ccc(/C=C2/SC(=O)N(CCC(=O)Nc3ccc(C)cc3)C2=O)cc1OC do in these assays?
APE1 inh-1: 2%; RECQ1 inh-1: inactive; BLM inh-1: 3%; TDP1 inh: 4%

How did Cc1ccc2oc(=O)n(CC(=O)OC(C)C)c2c1 do in these assays?
FEN1 inhibitor: 3%; APE1 inh-1: inconclusive; RECQ1 inh-1: -8%; BLM inh-1: 3%; TDP1 inh: 0%; APE1 dye cs: -11%; Endo IV inh: -4%; APE1 inh-2: -8%[24.4 µM]; APE1 FP inh: inconclusive

How did Cc1ccc(CNC(=O)CCNC(=O)c2ccco2)cc1 do in these assays?
FEN1 inhibitor: -8%; APE1 inh-1: inconclusive; RECQ1 inh-1: 6%; BLM inh-1: 0%; TDP1 inh: -3%; APE1 dye cs: -2%; Endo IV inh: 0%; APE1 inh-2: inconclusive; APE1 FP inh: -7%

What do the screens show for `COC(=O)c1c(SC)nc2ccccc2c1OCc1ccc(C)cc1C`?
FEN1 inhibitor: 14%; BLM inh-1: -8%; TDP1 inh: -5%

What do the screens show for `O=C1CCCc2oc3ccc(NS(=O)(=O)c4cccc5cccnc45)cc3c21`?
FEN1 inhibitor: -7%; APE1 inh-1: inconclusive; RECQ1 inh-1: 9%; BLM inh-1: -1%; TDP1 inh: 50µM*; APE1 inh-2: inconclusive

How did O=C(O)c1ccccc1-n1cccc1C(=O)O do in these assays?
FEN1 inhibitor: 3%; APE1 inh-1: inconclusive; RECQ1 inh-1: -9%; BLM inh-1: -5%; TDP1 inh: inconclusive; APE1 dye cs: -5%; Endo IV inh: 0%; APE1 inh-2: 13µM*; APE1 FP inh: inconclusive

What do the screens show for `Cc1ccc([N+](=O)[O-])cc1-c1ccc(/C=C(\C#N)c2[nH]nc(N)c2C#N)o1`?
FEN1 inhibitor: inconclusive; APE1 inh-1: inconclusive; RECQ1 inh-1: 32µM*; BLM inh-1: inconclusive; TDP1 inh: -8%; APE1 dye cs: 7.1µM*; Endo IV inh: -3%; APE1 inh-2: 7.1µM*; APE1 FP inh: 16%

How did Cc1ccc(NC(=O)COC(=O)c2ccccc2OCC(=O)Nc2ccc(Br)cc2)c(Br)c1 do in these assays?
FEN1 inhibitor: 4%

What do the screens show for `N#C/C(=C/c1cccn1-c1cccc(C(=O)O)c1)c1ccc(Cl)cc1`?
FEN1 inhibitor: 7%; APE1 inh-1: 11µM*; RECQ1 inh-1: inconclusive; BLM inh-1: -25%; APE1 dye cs: inconclusive; Endo IV inh: -6%; APE1 inh-2: 5µM*; APE1 FP inh: 1%; RECQ1 inh-2: 45µM*

How did O=c1ccc2c(OCCCCc3ccccc3)c3ccoc3cc2o1 do in these assays?
APE1 inh-1: -4%; RECQ1 inh-1: -2%; TDP1 inh: -12%[56.1 µM]; Endo IV inh: -12%[57.1 µM]; APE1 inh-2: -30%

Results for Cc1ccc(/C=c2\sc3nc(-c4ccco4)nn3c2=O)o1 ?
FEN1 inhibitor: inconclusive; APE1 inh-1: 5.6µM*; RECQ1 inh-1: 8%; BLM inh-1: 25µM*; TDP1 inh: -4%; APE1 dye cs: inconclusive; Endo IV inh: -9%; APE1 inh-2: 7.9µM*; APE1 FP inh: 15%; BLM inh-2: -10%

Results for CC(=O)Oc1ccc(C(=O)Nc2cccc(C(=O)NC(C)(C)C)c2)cc1 ?
FEN1 inhibitor: -8%; APE1 inh-1: 1%; RECQ1 inh-1: -6%; BLM inh-1: 1%; TDP1 inh: -1%

Results for CCOC(=O)c1cc(-c2ccc(N3CCOCC3)cc2)nn1-c1ccccc1C(=O)O ?
FEN1 inhibitor: -5%; APE1 inh-1: 2.5µM*; RECQ1 inh-1: 11µM*; BLM inh-1: -25%; TDP1 inh: 1.6µM*; APE1 dye cs: 3%; Endo IV inh: inconclusive; APE1 inh-2: inconclusive; APE1 FP inh: inconclusive; RECQ1 conf: 45µM*; RECQ1 ADP FP: 36%[91.9 µM]; RECQ1 inh-2: inconclusive

Results for N=C1/C(=C\c2ccc(SCc3ccco3)o2)C(=O)N=C2SC=NN12 ?
FEN1 inhibitor: inconclusive; APE1 inh-1: 3.2µM*; RECQ1 inh-1: 8.9µM*; BLM inh-1: -6%; TDP1 inh: inconclusive; APE1 dye cs: 15%; Endo IV inh: 10%; APE1 inh-2: inconclusive; APE1 FP inh: 4%; RECQ1 inh-2: inconclusive
